Experimental data published in PubChem BioAssay (NCATS).
Several values for one entry are separate records, joined by “and”; a condition that tells them apart may be missing. Equal values may be shown once. Records with an inconclusive call do not appear. Activity calls are given as the source filed them. Calls come from the whole dose curve; as a rule, active = well fitted curve in the direction sought with a large enough effect; inconclusive = small, poorly fitted or top-dose-only effect, or another doubt; inactive = no such curve, though single readings can be large or run the other way.

Assay: qHTS Assay for Identifying Gametocytocidal Compounds (AID 743244);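 for max response: actives lower the fluorescent signal which means gametocytes are killed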
Conditions: P. falciparum 3D7 stage III-V gametocytes, alamarBlue, 72 h; max response: hits give low values
In short: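 Compounds are pinned into medium, gametocytes (stage III–V, 3D7, 20,000 cells/well) added, and plates held 72 h at 37 °C in 5% CO2. AlamarBlue follows for 24 h before fluorescence reading.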
% is set by controls: 0 for no effect and ±100 for the full control effect; potency is the fitted concentration of half-maximal effect.

**Q.** Which max response does the source give for `Cc1nnc2n1-c1sc(CCC(=O)N3CCOCC3)cc1C(c1ccccc1Cl)=NC2` here?
**A.** -5.44% (inactive) and -14.1% (inactive)

**Q.** For `ClC1=C(Cl)C2(Cl)C(CBr)CC1(Cl)C2(Cl)Cl` (stereo not given), which max response is on record?
**A.** -1.6% (inactive)

**Q.** Which max response does the source give for `Cc1c(C)c2c(c(C)c1OC(=O)CCC(=O)OCCO)CC[C@@](C)(CCC[C@H](C)CCC[C@H](C)CCCC(C)C)O2` here?
**A.** -0.873% (inactive)

**Q.** Which max response does the source give for `CCCCC1C(=O)NC(=O)N(C2CCCCC2)C1=O` (stereo not given) here?
**A.** -2.42% (inactive)

**Q.** For `CNC(C)Cc1ccc2c(c1)OCO2` (stereo not given), which max response is on record?
**A.** -4.91% (inactive)

**Q.** With `CCC1(CC)C(=O)NC(=O)NC1=O` as the compound, how does the max response read?
**A.** -6.5% (inactive)

**Q.** With `O=C(O)Cc1ccccc1` as the compound, how does the max response read?
**A.** -12.8% (inactive)

**Q.** Which max response does the source give for `CCOC(=O)NC(C)(C)Cc1ccc(Cl)cc1` here?
**A.** -1.19% (inactive)

**Q.** Which max response does the source give for `CC[C@H](O)C(C[C@H](C)N(C)C)(c1ccccc1)c1ccccc1` here?
**A.** -14.1% (inactive)

**Q.** For `COc1ccc2[nH]cc(CCN(C(C)C)C(C)C)c2c1`, which max response is on record?
**A.** -5.46% (inactive)

**Q.** With `CCCC[N+]1(C)[C@@H]2CC(OC(=O)[C@H](CO)c3ccccc3)C[C@H]1[C@@H]1O[C@@H]12` (stereo not given in full) as the compound, how does the max response read?
**A.** 5.95% (inactive)

**Q.** For `CC(C)NCC(O)c1ccc(N)c(C#N)c1` (stereo not given), which max response is on record?
**A.** 9.7% (inactive)

**Q.** Which Potency does the source give for `CC(C(O)c1ccccc1)N(C)CCOC(c1ccccc1)c1ccccc1` (stereo not given) here?
**A.** 5.01 µM (active)

**Q.** Which max response does the source give for `C[C@H]1CNCCc2ccc(Cl)cc21` here?
**A.** 16.3% (inactive)

**Q.** For `CC[C@H]1C[C@H]2[C@@H]3CCC4=CC(=O)CC[C@@H]4[C@H]3CC[C@]2(C)[C@H]1O`, which max response is on record?
**A.** -17.8% (inactive)

**Q.** With `COc1ccc2c(C(=O)c3ccc(Cl)cc3)c(C)n(CC(=O)O)c2c1` as the compound, how does the max response read?
**A.** 36.2% (inactive)

**Q.** With `CN1C(=O)CN=C(c2ccccc2)c2cc(Cl)ccc21` as the compound, how does the max response read?
**A.** -5.96% (inactive)

**Q.** Which max response does the source give for `CN(C)C(=O)Oc1cc(OC(=O)N(C)C)cc(C(O)CNC(C)(C)C)c1` (stereo not given) here?
**A.** 14.4% (inactive)

**Q.** For `NCc1cccnc1`, which max response is on record?
**A.** -3.33% (inactive)

**Q.** Which max response does the source give for `NC(=O)OCCCc1ccccc1` here?
**A.** -5.39% (inactive)

**Q.** For `CCN(CC)CCOC(=O)C(C)(c1ccccc1)c1ccccc1`, which max response is on record?
**A.** 10.8% (inactive)

**Q.** With `C#C[C@]1(O)CC[C@H]2[C@@H]3CCC4=CC(=O)CCC4=C3C=C[C@@]21CC` as the compound, how does the max response read?
**A.** -5.06% (inactive)

**Q.** Which max response does the source give for `O=C(O)c1ccccc1Nc1cc(Cl)ccc1C(=O)O` here?
**A.** 32.7% (inactive)

**Q.** For `CN(C)CCc1c[nH]c2ccc(O)cc12`, which max response is on record?
**A.** -10.2% (inactive)

**Q.** With `CCC(=O)OC1(c2ccccc2)CCN(C)CC1` as the compound, how does the max response read?
**A.** -1.1% (inactive)

**Q.** For `COP(=S)(OC)Oc1ccc(S(N)(=O)=O)cc1`, which max response is on record?
**A.** 5.01% (inactive)

**Q.** For `C[N+]1(C)[C@@H]2CC[C@H]1CC(OC(=O)C(CO)c1ccccc1)C2` (stereo not given in full), which max response is on record?
**A.** -7.22% (inactive) and -0.641% (inactive)

**Q.** Which max response does the source give for `O=C(N[C@H]1N=C(c2ccccc2F)c2cccc3c2N(CC3)C1=O)c1cc2ccccc2[nH]1` here?
**A.** -4.83% (inactive)

**Q.** With `CCC1(c2ccccc2)CCC(=O)NC1=O` (stereo not given) as the compound, how does the max response read?
**A.** -3.28% (inactive)

**Q.** Which max response does the source give for `CNC(=O)NC(O)C(Cl)(Cl)Cl` (stereo not given) here?
**A.** 8.2% (inactive)

**Q.** For `C[C@]12Cc3nonc3C[C@@H]1CC[C@@H]1[C@@H]2CC[C@@]2(C)[C@H]1CC[C@]2(C)O`, which max response is on record?
**A.** -3.73% (inactive)

**Q.** With `CCCOC(=O)Cc1ccc(OCC(=O)N(CC)CC)c(OC)c1` as the compound, how does the max response read?
**A.** -6.3% (inactive)

**Q.** Which Potency does the source give for `O=C(Nc1ccc(Cl)cc1)Nc1ccc(Cl)c(Cl)c1` here?
**A.** 15.8 µM (active) and 29.6 µM (active)

**Q.** For `CC[C@H]1C[C@@H]2C[C@H]3c4[nH]c5ccc(OC)cc5c4CCN(C2)[C@@H]13`, which max response is on record?
**A.** 5.97% (inactive)

**Q.** With `CC1=C2[C@H]3OC(=O)[C@@H](C)[C@@H]3CC[C@@]2(C)C=CC1=O` as the compound, how does the max response read?
**A.** 4.47% (inactive)
